Bioassay records as filed in PubChem.
This is one part of a sample in which hits are shown more often than they occur.
SARS PLpro yeast = inhibitors of SARS-CoV papain-like protease in yeast. AID 485353. S. cerevisiae expressing SARS-CoV PLpro, growth rescue. Potency, µM (highest dose often 32.9 µM), inactives show at the top dose activity, positive = growth rescue, usual class: activators. actives 0.19% (n = 330,000); calls by dose curve; note: potency is the fitted concentration of half-maximal effect; 0% is about no effect; nearly all actives have a fitted effect of over 55% in size
AmpC no deterg = inhibitors of E. coli AmpC beta-lactamase without detergent | P00811 | AmpC nitrocefin hydrolysis, absorbance 480 nm, 0.0001% Triton | Potency, µM (top dose mostly 57.1 µM), for the others: at the top dose activity change, negative = inhibition, most hits filed as inhibitors | actives 0.52% (n = 330,000);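 note: potency is the fitted concentration of half-maximal effect; plate controls were no compound for no effect and no enzyme for full effect; nearly all actives have a fitted effect of over 20% in size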
Target sequence (P00811 whole entry, looked up): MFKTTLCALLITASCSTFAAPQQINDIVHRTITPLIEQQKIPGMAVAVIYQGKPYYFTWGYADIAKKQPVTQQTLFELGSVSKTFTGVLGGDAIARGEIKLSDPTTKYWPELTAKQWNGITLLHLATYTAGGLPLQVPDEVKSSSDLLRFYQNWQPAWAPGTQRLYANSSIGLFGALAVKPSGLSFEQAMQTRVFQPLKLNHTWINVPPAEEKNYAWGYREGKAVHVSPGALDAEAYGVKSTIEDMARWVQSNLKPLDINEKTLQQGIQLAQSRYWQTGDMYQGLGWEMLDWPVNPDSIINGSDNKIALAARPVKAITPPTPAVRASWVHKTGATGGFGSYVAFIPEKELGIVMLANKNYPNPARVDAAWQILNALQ
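AmpC (5.3 nM in the dispensed reagent) in 20 mM phosphate pH 7.0 with 0.01% (detergent screen) or 0.0001% Triton X-100 was preincubated with compounds for 15 min at room temperature. Nitrocefin was then added from an 800 uM solution, and hydrolysis was followed at 480 nm.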
CHX counter = counter-screen hit for Shiga toxin inhibitors, cycloheximide | cell reporter, cycloheximide protein synthesis inhibition counterscreen | actives 12% (n = 300,000) | AID 2314 | max response, %; in the data active = max response mostly above about 13%, no sharp cut-off; inactive = mostly below about 14%; note: read at 38.3 µM for the half of the compounds with a filed dose; 0% is about no effect
AMA1-RON2 inh = AMA1-RON2 (P. falciparum) interaction inhibition; Potency, µM (titrated, usually from 58.2 µM), for inactives: at the top dose activity change, negative = inhibition, actives largely listed as inhibitors; AlphaScreen AMA1-biotinylated RON2 peptide binding; AID 720542; actives 0.2% (n = 360,000);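 note: potency is the fitted concentration of half-maximal effect; 0% = vehicle wells and -100% = peptide control; nearly all actives have a fitted effect of over 45% in size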
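AMA1 (3D7) with his tag at 25 nM final met compounds first, then biotinylated RON2 peptide at 25 nM; detection used donor plus acceptor beads, 10 µg/mL apiece, read by AlphaScreen after 30 min at room temperature.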
Shiga toxin inh = inhibitors of Shiga toxin in Vero cells; Vero cells, Shiga toxin protein synthesis inhibition reporter; inhibition, % at 38.7 µM; actives 9.2% (n = 290,000); in the data active = inhibition mostly above about 28%, no sharp cut-off; inactive = mostly below about 43%; note: 0% is about no effect
AmpC detergent = blocks E. coli AmpC beta-lactamase in detergent assay; AmpC hydrolysis of nitrocefin, absorbance 480 nm, 0.01% Triton; actives 0.041% (n = 370,000); P00811; Potency, µM (series often up to 114 µM), for the others: at the highest dose activity change, negative = inhibition, hits mostly inhibitors; AID 485294;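 note: potency is the fitted concentration of half-maximal effect; 0% = no-compound wells and -100% = no-enzyme wells; nearly all actives have a fitted effect of over 25% in size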
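20 mM phosphate pH 7.0 + 0.01% (detergent screen) or 0.0001% Triton X-100; 5.3 nM AmpC reagent; cpd preinc 15 min RT; nitrocefin (800 uM stock) to start; A480 q20 s × 4 min; Activity was normalised to no-enzyme and no-compound control wells.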
Starred values were filed as active, the others as inactive; ? = inconclusive; · = no result shown; [ ] = another dose, or the depositor's remark. Unless noted, calls come from the whole dose curve; as a rule, active = well fitted curve in the direction sought with a large enough effect; inconclusive = small, poorly fitted or top-dose-only effect, or another doubt; inactive = no such curve, though single readings can be large; an effect the other way counts as inactive or inconclusive.

SMILES	SARS PLpro yeast	AmpC no deterg	CHX counter	AMA1-RON2 inh	Shiga toxin inh	AmpC detergent
CC1Cc2cc(C(=O)O)ccc2O1 (centres undefined)	0%	-15%	3	1%	-3	-18%
CCN(CC)S(=O)(=O)c1ccc(NC(=O)c2c(-c3ccccc3)noc2C)cc1	?	-14%	-4	5%	-10	?
O=C(CSc1ccccc1)NCCc1ccccc1	2%	-24%	37*	-8%	44*	-2%
COc1ccc(C2CN(C)CC2C(=O)c2ccc(C)cc2)cc1Cl (centres undefined)	2%	30%	-3	-23%	-14	2%
CC(C)(C)c1ccc(C(=O)NNc2ncccc2-n2cccc2)cc1	-4%	-26%	8	43%	14	-1%
C/C(=N\Nc1ncc(Cl)cc1Cl)c1ccccn1	23%	-34%	43*	71%	119*	1%
O=C(Nc1nc(SCc2ccc(F)cc2)ns1)c1ccco1	-110%	-24%	16*	-7%	34	-5%
COc1cc(C(C)=O)ccc1OCC(=O)N1CCc2ccccc2C1	9%	1%	-3	-1%	-3	-7%
C/C(=N\Nc1nc(N)cc(Cl)n1)c1ccc(Cl)c(Cl)c1	1%	?	6	55%	26	-10%
CNC(=O)c1cc2ncc(C(F)(F)F)cc2s1	1%	-11%	18*	7%	38	2%
CCCn1c(/C=C/c2ccccc2)nc2ccccc21	-11%	-38%	26*	41%	106*	0%
O=C(Nc1ccccc1N1CCOCC1)c1cc2c(s1)CCCCC2	-13%	4%	40*	-8%	53*	9%
CCN(CC)S(=O)(=O)c1ccc(N2CCCCC2)c(NC(=O)/C(C#N)=C/c2ccc(OC)cc2)c1	7%	4µM*	-5	1%[11.6 µM]	-7	-2%
COc1ccc(CCN2CCC(CN3C(=S)NC[C@@H]3CC(C)C)CC2)cc1OC	·	·	·	-5%	·	·
COc1ccc(CCC(=O)Nc2sccc2C#N)cc1	0%	-41%	51*	-4%	131*	-16%
N#Cc1cc(-c2ccccc2)[nH]c1-c1nccc2ccccc12	-5%	-35%	6	0%	9	-2%
CCn1cc(Cl)c(C(=O)Nc2cccc(C(F)(F)F)c2)n1	1%	15%	32*	13%	58*	-2%
CCc1ccc(C(=O)c2cncc(Br)c2)cc1	·	·	35*	18%	49*	-2%
COC(=O)Nc1nnc(-c2ccc(OC)cc2)s1	-2%	-15%	30*	-4%	101*	0%
O=C1CCC/C1=C\Nc1ccc(Cl)c([N+](=O)[O-])c1	0%	-21%	9	?	18	-1%
CCOCCCNC1=C(Cl)C(=O)c2ccccc2C1=O	-5%	-6%	36*	?	72*	-3%
CCOc1ccc(C(=O)N2CCC(c3nc(-c4ccc(S(=O)(=O)N5CCCC5)cc4)no3)CC2)cc1	·	·	·	·	·	18%
CC(C)C(NC(=O)c1ccccc1F)C(=O)NCc1ccc(F)cc1 (centres undefined)	1%	-10%	-5	-2%	-8	-2%
O=[N+]([O-])c1ccc(C(O)CNC(=S)Nc2ccccc2)cc1 (centres undefined)	-3%	-53%	2	-9%	-9	-6%
c1ccc(C2CCCN(Cc3nc(CC4CC4)no3)CC2)cc1 (centres undefined)	-1%	47%	16*	?	53*	-5%
SMILES	SARS PLpro yeast	AmpC no deterg	CHX counter	AMA1-RON2 inh	Shiga toxin inh	AmpC detergent
Cc1[nH]c2ccccc2c1/C=N/NC(=O)c1cc(C(C)(C)C)[nH]n1	-2%	-47%	12*	-12%	22	-10%
CCCCNC(=O)c1nc(-c2ccc(C(F)(F)F)cc2)oc1-c1ccccc1	·	·	·	-18%	·	·
Cc1ccccc1CN1CCNC(=O)C1CC(=O)NCCN1CCCCC1=O (centres undefined)	-8%	16%	1	10%	-6	-4%
O=C(CSc1ncccn1)N1CCCc2ccccc21	2%	-2%	11*	1%	28	9%
Cc1c(C(=O)Nc2ccc3c(c2)OCCO3)cnn1C	-1%	-10%	48*	7%	78*	-5%
O=C(c1cnc(-c2ccc(Cl)cc2)s1)c1ccc(Cl)cc1Cl	3%	-15%	-2	7%	-7	?
COc1cc(/C=N/NC(=O)C(Cc2c[nH]c3ccccc23)NC(=O)OCc2ccccc2)cc([N+](=O)[O-])c1O (centres undefined)	15%	10µM*	1	1%	6	-6%
COc1ccccc1C(=O)Oc1ccc(C(C)(C)C)cc1	-8%	13%	29*	27%	73	-6%
O=C(CSc1nc2ccccc2n1S(=O)(=O)c1ccccc1)N1CCCCC1	0%	-32%	17	1%	36	?
COc1ccc(N=Cc2cc3c(cc2O)OC(N)=C(C#N)C3c2ccccc2)cc1 (centres undefined)	?	-32%	11*	29%	-10	-16%
COc1ccc2nc(NC(=O)CN3C(=O)NC4(CCCCC4)C3=O)sc2c1	1%	-29%	17*	-14%	34	3%
CCC(COC(=O)Nc1cccc(C)c1)NC(=O)OCC(C)C (centres undefined)	-9%	1%	36*	17%	87*	-12%
CCOC(=O)c1ccc(COC(=O)c2cc3ccccc3oc2=O)o1	0%	-7%	28*	-3%	40	?
c1ccc(-c2ccccc2OCCOCCN2CCc3ccccc3C2)cc1	-1%	147%	-3	-9%	47	4%
O=C(c1ccc(Br)o1)N1CCN(c2ccc3nnc(-c4ccc(F)cc4)n3n2)CC1	4%	0.56µM*	-3	-9%	-1	?
CNC(=O)CSc1nc2cccnc2n1-c1ccc(F)cc1	-3%	-15%	-2	3%	-2	-1%
CCN(CC(=O)Nc1ccc(Br)cc1)C(=O)Cc1cccc(F)c1	-3%	-9%	-2	6%	18	5%
CCN1/C(=C\C=C2\C(=O)N(c3ccccc3)C(=S)N2C)Sc2ccccc21	2%	-24%	-2	-6%	-11	1%
CC(C)Oc1cccc(C(=O)N/N=C/c2ccoc2)c1	14%	-31%	49*	66%	61*	0%
COc1ccccc1-n1c(CCC(=O)O)ccc1-c1ccccc1	-7%	-14%	32*	-22%	36*	-1%
CN1CCN(c2nc(-c3ccc(Br)cc3)nnc2-c2ccccc2)CC1	-1%	194%	22*	-10%	11	1%
COc1ccccc1N1CCN(C(=O)c2cc3c(s2)CCCCC3)CC1	-2%	80%	2	-27%	-20	3%
Cc1cccc2cc(-c3nc4c(C)cccn4c3NCc3ccco3)c(=O)[nH]c12	-1%	-16%	-3	-5%	-11	3%
O=C(Nc1ccc(F)cc1F)NC1CCN(S(=O)(=O)c2ccc(F)cc2)CC1	-1%	-33%	-3	-3%	4	-8%
O=C1c2ccccc2C(=O)N1OCc1c(F)cccc1Cl	0%	-1%	22*	0%	17	0%
